Screening results: PubChem BioAssay, National Center for Advancing Translational Sciences (NCATS)
MCF10A rerep: inducers of DNA re-replication in MCF 10A breast cells. 350,000 compounds, 2.9% hits. Potency, µM (series often up to 46.1 µM), actives largely listed as activators. MCF 10A DNA re-replication, Hoechst nuclear intensity, 48 h; also: nearly all actives have a fitted effect of over 50% in size
SW480 rereplic: inducers of DNA re-replication in SW480 colon cancer cells; Potency, µM (highest dose often 46.1 µM), hits mostly activators; SW480 DNA re-replication, Hoechst DNA content imaging, 48 h; 340,000 compounds, 1.8% hits; also: nearly all actives have a fitted effect of over 55% in size
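Quantitative HTS format with DMSO vehicle controls; 48 hr drug incubation at 37 C, then 40 min Hoechst staining and scanning imager measurement at 405 nm excitation.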
KB-V1 MDR tox: kills drug-selected multidrug resistant KB-V1 cells | KB-V1 MDR cells viability, CellTiter-Glo, 72 h | Potency, µM (doses to about 46.1 µM), usual class: cytotoxic | 400,000 compounds, 3.4% hits | AID 1347076; also: nearly all actives have a fitted effect of over 60% in size
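Following 72 h at 37 degrees C with compound, KB-V1 cell viability was read by CellTiter-Glo luminescence, medium being phenol-red-free DMEM plus 10% FBS; concentration-response parameters came from normalized, curve-fitted qHTS data.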
PTAP TSG101 blk: blocks PTAP/TSG101 interaction to inhibit HIV-1 budding; Potency, µM (series often up to 115 µM), usual class: inhibitors; Q99816; 340,000 tested, under 10 active; Fluorescence polarization, FITC-PTAP peptide / Tsg101 binding; active = well fitted inhibition curve with a large enough effect in the main read-out, with a control signal flat, not every such curve was filed as active; inconclusive = small, poorly fitted or top-dose-only effect, or effect the other way, or a change in a side signal; inactive = no such curve, though single readings can be large or run the other way
Target sequence (Q99816 whole entry, looked up): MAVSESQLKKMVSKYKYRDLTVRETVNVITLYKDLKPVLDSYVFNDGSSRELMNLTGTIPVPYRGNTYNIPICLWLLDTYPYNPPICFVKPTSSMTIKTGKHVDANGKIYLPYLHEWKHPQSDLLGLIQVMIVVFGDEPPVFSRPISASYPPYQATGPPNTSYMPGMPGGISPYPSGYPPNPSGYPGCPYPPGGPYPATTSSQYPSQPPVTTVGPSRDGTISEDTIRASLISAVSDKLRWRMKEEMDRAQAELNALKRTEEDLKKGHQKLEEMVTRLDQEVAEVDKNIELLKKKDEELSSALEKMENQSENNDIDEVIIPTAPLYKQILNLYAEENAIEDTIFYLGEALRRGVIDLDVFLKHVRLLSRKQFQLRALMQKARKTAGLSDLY
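Steps: Tsg101 binding domain dispensed (10 uM final), compounds pinned in DMSO, FITC-labeled PTAP-motif peptide added (50 nM final); after 20 min binding at room temperature, polarization measured.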
KB-3-1 cytotox: kills parental KB-3-1 adenocarcinoma cells. AID 1347075. KB-3-1 viability, CellTiter-Glo ATP luminescence, 72 h. Potency, µM (doses to about 46.1 µM), usual class: cytotoxic. 400,000 compounds, 1.4% hits; also: nearly all actives have a fitted effect of over 60% in size
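Using CellTiter-Glo luminescence, growth of non-resistant KB-3-1 adenocarcinoma cells is assessed 72 h after pin-tool compound addition at 37 °C. Normalized responses across the concentration series yield fitted curves.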
PINK1 modulator: PINK1 expression modulation; PINK1 immunofluorescence, high-content cytometry, 24 h; Potency, µM (highest dose often 76.6 µM), actives largely listed as activators; 410,000 compounds, 0.2% hits; AID 624263; active = well fitted activation curve with a large enough effect; inconclusive = small, poorly fitted or top-dose-only effect; cell line not stated here; also: nearly all actives have a fitted effect of over 65% in size
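Compound titrations (5 concentrations, 24 h) on a stable cell line; DMSO and CCCP controls. Endpoint: fixed-cell PINK1 immunofluorescence with mitochondrial, cell and nuclear markers, scanned by microplate cytometer.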
Hits are given with their value; ! = repeats disagree; [ ] = remark or other dose. The list is not random: actives were taken first. Their share in the collection is about 6.8%. Unless noted, calls follow the shape of the dose curve; as a rule, active = well fitted curve in the direction sought with a large enough effect; inconclusive = small, poorly fitted or top-dose-only effect, or another doubt; inactive = no such curve, though single readings can be large; an effect the other way counts as inactive or inconclusive.

Cc1ccc(N(CC(=O)Nc2ccc(-c3nc4ccc(C)cc4s3)cc2)S(C)(=O)=O)cc1 was read as MCF10A rerep 16µM, SW480 rereplic inconclusive, KB-V1 MDR tox inactive, PTAP TSG101 blk inactive, KB-3-1 cytotox inactive and PINK1 modulator inactive.
`CCN1CCN(Cc2ccc(OC)c(OCc3ccccc3)c2)CC1` gave MCF10A rerep inactive, SW480 rereplic inactive, KB-V1 MDR tox inactive, PTAP TSG101 blk inactive, KB-3-1 cytotox inactive and PINK1 modulator inactive.
`CC(C)=CCC/C(C)=C/CNC(=O)C[C@H]1C[C@H](C(=O)N2CCOCC2)[C@@]2(CCC3CCCC3)c3[nH]c4cc(CCC(=O)N(C)C)ccc4c3CCN2C1=O` gave MCF10A rerep 14.6µM, SW480 rereplic inconclusive, KB-V1 MDR tox inactive, PTAP TSG101 blk inactive, KB-3-1 cytotox inactive and PINK1 modulator inconclusive.
`COC(=O)Nc1nc2ccc(SC(C)C)cc2[nH]1` gave MCF10A rerep 1.64µM, SW480 rereplic 0.82µM, KB-V1 MDR tox 1.03µM, PTAP TSG101 blk inactive, KB-3-1 cytotox 1.46µM and PINK1 modulator inactive.
COc1ccc2[nH]cc(C(=O)CN3CC(C)CC(C)C3)c2c1 (stereo unspecified) was read as MCF10A rerep inactive, SW480 rereplic inactive, KB-V1 MDR tox inactive, PTAP TSG101 blk inactive, KB-3-1 cytotox inactive and PINK1 modulator inactive.
COc1cccc(-n2c(SCC(=O)Nc3cc(C)on3)nc3ccccc3c2=O)c1 was read as MCF10A rerep inactive, SW480 rereplic inactive, KB-V1 MDR tox inactive, PTAP TSG101 blk inactive, KB-3-1 cytotox inactive and PINK1 modulator inactive.
CCN(CC)c1ccc(/C=N/NC(=S)NCc2ccccc2)c(O)c1 was read as MCF10A rerep 16µM, SW480 rereplic 16µM, KB-V1 MDR tox inactive, PTAP TSG101 blk inactive, KB-3-1 cytotox 7.3µM and PINK1 modulator inactive.
Screening O=C(NCCSc1ccccn1)c1ccc(Cl)cc1 returned MCF10A rerep inactive, SW480 rereplic inactive, KB-V1 MDR tox inactive, PTAP TSG101 blk inactive, KB-3-1 cytotox inactive and PINK1 modulator inactive.
Nc1nc(NCc2cccc(Cl)c2)c2[nH]cnc2n1 was read as KB-V1 MDR tox inactive, KB-3-1 cytotox inactive and PINK1 modulator inactive.
Screening O=[N+]([O-])c1ccc(N2CCN(c3ccccc3Cl)CC2)cn1 returned MCF10A rerep inactive, SW480 rereplic inactive, KB-V1 MDR tox inconclusive, PTAP TSG101 blk inactive, KB-3-1 cytotox 5.2µM and PINK1 modulator inactive.
`O=C1C(=NO)CCc2ccccc21` gave MCF10A rerep inactive, SW480 rereplic 21µM, KB-V1 MDR tox inactive, PTAP TSG101 blk inactive, KB-3-1 cytotox inconclusive and PINK1 modulator inactive.
Screening CC1=C(c2ccc(C(C)C)cc2)S(=O)(=O)NC1=NCc1ccccc1Br returned PINK1 modulator inactive.
`COc1ccc(SC[C@H](C)CN2CC[C@H](C)CCC2=O)cc1` gave MCF10A rerep inactive, SW480 rereplic inactive, KB-V1 MDR tox 8.2µM!, PTAP TSG101 blk inactive, KB-3-1 cytotox 18.4µM! and PINK1 modulator inactive.
For CCCCN(CCCC)CC(O)c1cc(Cl)cc2c1-c1ccc(Cl)cc1C2=Cc1ccc(Cl)cc1 (stereo unspecified) the results were KB-V1 MDR tox 20.6µM, KB-3-1 cytotox inconclusive and PINK1 modulator inactive.
For CC(C)CCNC(=O)C(c1ccco1)N(Cc1cccs1)C(=O)Cn1nnc2ccccc21 (stereo unspecified) the results were MCF10A rerep inactive, SW480 rereplic inactive, KB-V1 MDR tox 5.2µM, PTAP TSG101 blk inactive, KB-3-1 cytotox inactive and PINK1 modulator inactive.
Cc1sc2nc(Cc3ccccc3)[nH]c(=O)c2c1-c1ccccc1 was read as MCF10A rerep inactive, SW480 rereplic inactive, KB-V1 MDR tox inactive, PTAP TSG101 blk inactive, KB-3-1 cytotox inactive and PINK1 modulator inactive.
For Cc1cccc(-c2cnn(-c3cccc([N+](=O)[O-])c3)c2N)c1 the results were MCF10A rerep inactive, SW480 rereplic inactive, KB-V1 MDR tox inactive, PTAP TSG101 blk inactive, KB-3-1 cytotox inactive and PINK1 modulator inactive.
For CN(C)c1cccc(-c2ncc(F)c(N3CCC(C(N)=O)CC3)n2)c1 the results were KB-V1 MDR tox inactive and KB-3-1 cytotox inconclusive.
Screening CCOC(=O)c1ccc2c(c1)sc1nc(-c3ccc(OCC)cc3)cn12 returned KB-V1 MDR tox inactive, KB-3-1 cytotox inactive and PINK1 modulator inactive.
CCOC(=O)c1c(NC(=O)CN2C(=O)NC3(CCCCC3C)C2=O)sc(C)c1CC (stereo unspecified) was read as MCF10A rerep inconclusive, SW480 rereplic inactive, KB-V1 MDR tox inconclusive, PTAP TSG101 blk inactive, KB-3-1 cytotox inactive and PINK1 modulator inactive.
For Cc1ccc(-c2nc(N3CCOCC3)sc2C(=O)N2CCCCC2)cc1 the results were MCF10A rerep inactive, SW480 rereplic inconclusive, KB-V1 MDR tox 18.4µM, PTAP TSG101 blk inactive, KB-3-1 cytotox inactive and PINK1 modulator inactive.
COc1cc(/C=C/C(C)=NNc2ccccc2)ccc1O was read as MCF10A rerep 16.4µM, SW480 rereplic inconclusive, KB-V1 MDR tox inactive, PTAP TSG101 blk inactive, KB-3-1 cytotox inactive and PINK1 modulator inactive.
Screening Cc1cc(C)cc(NC(=O)CSc2nc3nc(C)cc(C)n3n2)c1 returned MCF10A rerep inactive, SW480 rereplic inactive, KB-V1 MDR tox 18µM, PTAP TSG101 blk inactive, KB-3-1 cytotox inactive and PINK1 modulator inactive.
Screening CCCN(CC(=O)Nc1ccc(Cl)cc1Cl)C(=O)/C=C/c1ccco1 returned MCF10A rerep 9.2µM, SW480 rereplic inactive, KB-V1 MDR tox inconclusive, PTAP TSG101 blk inactive, KB-3-1 cytotox inconclusive and PINK1 modulator inactive.
COC(=O)c1ccccc1NC(=O)N1CCc2ccc(NC(=O)c3ccccn3)cc2C1 was read as MCF10A rerep inactive, SW480 rereplic 18µM, KB-V1 MDR tox inconclusive, PTAP TSG101 blk inactive, KB-3-1 cytotox inconclusive and PINK1 modulator inactive.
O=C1CSC2(CCN(CCCN3c4ccccc4Sc4ccc(Cl)cc43)CC2)N1 was read as MCF10A rerep 18.8µM and SW480 rereplic inactive.
Screening CCOc1ccccc1NC(=O)Cn1nnc2sc3c(c2c1=O)CCC(C(C)(C)C)C3 (stereo unspecified) returned KB-V1 MDR tox inactive, KB-3-1 cytotox inactive and PINK1 modulator inactive.
COC(=O)c1ccc(-n2nnnc2SCC(=O)N2CCCCC2)cc1 was read as MCF10A rerep inactive, SW480 rereplic inactive, KB-V1 MDR tox 20.6µM, PTAP TSG101 blk inactive, KB-3-1 cytotox inactive and PINK1 modulator inactive.
